Data from PubChem BioAssay (EPA / NIEHS).
Values joined by “and” are separate entries in the source; they are usually repeats but may differ in a detail not shown here. Equal values may be shown once. Results filed as inconclusive are left out. Some compounds were tested as several samples or in several runs, with calls that do not always agree. Active and inactive are the calls of the source. How the source made its calls, unless noted: active means hit-call score of the fitted dose curve at least 0.9, where 1 is the maximum; inactive means score below 0.9.

Experiments:
[1] = molecular target: Steroid hormone receptor ERR1 (Homo sapiens) (UniProt P11474); assay: ATG_ERRa_TRANS: Attagene TRANS-FACTORIAL HepG2 Assay for human Estrogen-Related Receptor alpha (ERRa) (AID 2282971; active means hit-call score of the fitted dose curve at least 0.9, where 1 is the maximum); details: HepG2 Attagene TRANS reporter, ERRa transactivation
Sequence of Steroid hormone receptor ERR1 (Homo sapiens) (P11474 whole entry, looked up, the tested form may be a part): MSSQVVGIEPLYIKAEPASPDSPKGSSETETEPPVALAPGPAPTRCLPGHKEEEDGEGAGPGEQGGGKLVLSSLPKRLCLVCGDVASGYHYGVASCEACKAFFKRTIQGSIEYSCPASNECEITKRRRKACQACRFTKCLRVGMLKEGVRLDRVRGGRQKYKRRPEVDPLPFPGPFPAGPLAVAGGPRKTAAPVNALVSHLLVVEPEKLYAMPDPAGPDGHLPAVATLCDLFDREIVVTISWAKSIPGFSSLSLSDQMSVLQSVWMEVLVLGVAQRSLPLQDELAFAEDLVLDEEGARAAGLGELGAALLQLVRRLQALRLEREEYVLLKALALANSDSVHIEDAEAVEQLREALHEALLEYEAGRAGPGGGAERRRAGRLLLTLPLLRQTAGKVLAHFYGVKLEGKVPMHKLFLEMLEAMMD
Outline: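 Signal gain relative to DMSO for an ERRa-Gal4 chimeric receptor, read as reporter mRNA by RT-PCR/capillary electrophoresis. Human HepG2 liver cells, transient multiplex reporter transfection, 24 h chemical exposure.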

[2] = read-out: Interleukin-8 (IL8), CXCL8 (gene 3576); assay: BSK_3C_IL8: BioMAP Diversity Plus: 3C Assay for Interleukin-8 (IL8) Biomarker Activity (AID 2283020); details: primary human endothelial cells (HUVEC); actives raise or lower the signal
Outline: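 HUVEC, 3C stimulation; 24 h compound exposure; IL-8 read by ELISA; gain or loss of signal fitted relative to DMSO control.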

[3] = read-out: Monokine induced gamma interferon (MIG), CXCL9 (gene 4283); assay: BSK_3C_MIG: BioMAP Diversity Plus: 3C Assay for Monokine induced gamma interferon (MIG) Biomarker Activity (AID 2283021); details: primary human endothelial cells (HUVEC); actives raise or lower the signal;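 on AC50: MIG protein level measured by immunoassay in the treated endothelial cultures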
Outline: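 HUVEC, 3C system; 24 h chemical exposure; MIG by ELISA; bidirectional fit vs DMSO baseline.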

[4] = read-out: Pselectin, SELP (gene 6403); assay: BSK_4H_Pselectin: BioMAP Diversity Plus: 4H Assay for Pselectin Biomarker Activity (AID 2283026); details: primary human endothelial cells (HUVEC); actives raise or lower the signal
Outline: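 HUVEC, 24 h chemical exposure; P-selectin read by ELISA. Bidirectional curve fit vs DMSO baseline; gain or loss of signal scored.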

[5] = BSK_4H_SRB: Viability Assessment in the BioMAP Diversity Plus: 4H Assay (AID 2283027); details: primary human endothelial cells (HUVEC);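 further: cells exposed to compound for 24 h before staining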;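 on AC50: curves fitted both ways versus DMSO so AC50 may be loss or gain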
Outline: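 Cytotoxicity readout: sulforhodamine B (0.1%) staining of total protein after 10% TCA fixation, measured at 560 nm in human umbilical vein endothelium at 24 h. DMSO set the baseline; fitting was bidirectional.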

[6] = read-out: Urokinase-type plasminogen activator receptor (uPAR), PLAUR (gene 5329); assay: BSK_4H_uPAR: BioMAP Diversity Plus: 4H Assay for Urokinase-type plasminogen activator receptor (uPAR) Biomarker Activity (AID 2283030); details: primary human endothelial cells (HUVEC); actives raise or lower the signal
Outline: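 Endpoint derived via bidirectional curve fitting against DMSO baseline; readout was ELISA detection of uPAR on umbilical vein endothelial cells at 24 h post-treatment, with SRB-stained parallel cultures assessing cytotoxicity.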

[7] = read-out: Plasminogen activator inhibitor-1 (PAI1), SERPINE1 (gene 5054); assay: BSK_BE3C_PAI1: BioMAP Diversity Plus: BE3C Assay for Plasminogen activator inhibitor-1 (PAI1) Biomarker Activity (AID 2283037); details: primary human bronchial epithelial cells; actives raise or lower the signal
Outline: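 ELISA read-out of PAI-1 from human bronchial epithelial primary cells, 24 h post-dosing; bidirectional curve fit vs DMSO baseline, gain or loss of signal scored.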

[8] = read-out: urokinase plasminogen activator (uPA), PLAU (gene 5328); assay: BSK_BE3C_uPA: BioMAP Diversity Plus: BE3C Assay for urokinase plasminogen activator (uPA) Biomarker Activity (AID 2283038); details: primary human bronchial epithelial cells; actives raise or lower the signal
Outline: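 Using confluent primary human lung bronchial epithelial cultures, we dosed chemicals, waited 24 h, then ran a uPA ELISA, fitting bidirectionally against DMSO.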

[9] = read-out: Tissue plasminogen activator (tPA), PLAT (gene 5327); assay: BSK_BE3C_tPA: BioMAP Diversity Plus: BE3C Assay for Tissue plasminogen activator (tPA) Biomarker Activity (AID 2283041); details: primary human bronchial epithelial cells; actives raise or lower the signal;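 further: tPA level quantified by ELISA one day after compound addition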
Outline: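 ELISA read-out of tPA on human primary bronchial epithelial cells, 24 h post-dosing; bidirectional fit vs DMSO negative control/baseline.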

[10] = read-out: Macrophage colony-stimulating factor (MCSF), CSF1 (gene 1435); assay: BSK_CASM3C_MCSF: BioMAP Diversity Plus: CASM3C Assay for Macrophage colony-stimulating factor (MCSF) Biomarker Activity (AID 2283044); details: primary human coronary artery smooth muscle cells; actives raise or lower the signal;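 further: M-CSF protein amount quantified by ELISA after 24 h exposure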
[11] = BSK_CASM3C_SRB: Viability Assessment in the BioMAP Diversity Plus: CASM3C Assay (AID 2283050); details: primary human coronary artery smooth muscle cells;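 further: total protein by SRB staining as cytotoxicity measure in parallel cultures; cells exposed to compound for 24 h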
[12] = read-out: Thrombomodulin, THBD (gene 7056); assay: BSK_CASM3C_Thrombomodulin: BioMAP Diversity Plus: CASM3C Assay for Thrombomodulin Biomarker Activity (AID 2283051); details: primary human coronary artery smooth muscle cells; actives raise or lower the signal;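 further: thrombomodulin protein level measured by ELISA 24 h after dosing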
[13] = read-out: Vascular cell adhesion molecule 1 (VCAM1), VCAM1 (gene 7412); assay: BSK_CASM3C_VCAM1: BioMAP Diversity Plus: CASM3C Assay for Vascular cell adhesion molecule 1 (VCAM1) Biomarker Activity (AID 2283055); details: primary human coronary artery smooth muscle cells; actives raise or lower the signal;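 further: VCAM-1 protein level quantified by ELISA on the cells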
[14] = read-out: TIMP metallopeptidase inhibitor 2 (TIMP2), TIMP2 (gene 7077); assay: BSK_KF3CT_TIMP2: BioMAP Diversity Plus: KF3CT Assay for TIMP metallopeptidase inhibitor 2 (TIMP2) Biomarker Activity (AID 2283071); details: primary human keratinocytes with fibroblasts; actives raise or lower the signal
Outline: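 ELISA readout of TIMP-2 in keratinocyte plus foreskin fibroblast co-cultures (human skin primary cells), 24 h post-dose. Gain or loss of signal fitted relative to DMSO.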

[15] = read-out: Interleukin-8 (IL8), CXCL8 (gene 3576); assay: BSK_LPS_IL8: BioMAP Diversity Plus: LPS Assay for Interleukin-8 (IL8) Biomarker Activity (AID 2283078); details: primary human HUVEC with PBMC; actives raise or lower the signal
Outline: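 In this LPS system, chemical-treated human umbilical vein endothelium/PBMC co-cultures were harvested at 24 h for IL-8 ELISA.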

[16] = read-out: Monocyte Chemoattractant Protein-1 (MCP1), CCL2 (gene 6347); assay: BSK_LPS_MCP1: BioMAP Diversity Plus: LPS Assay for Monocyte Chemoattractant Protein-1 (MCP1) Biomarker Activity (AID 2283081); details: primary human HUVEC with PBMC; actives raise or lower the signal;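 on AC50: co-culture stimulated with LPS; secreted MCP-1 protein quantified by ELISA in culture supernatant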
Outline: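 Values derive from bidirectional fitting against DMSO of ELISA-measured MCP-1 in a human primary endothelial and mononuclear cell co-culture, 24 h after chemical addition under LPS activation.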

[17] = read-out: CD38, CD38 (gene 952); assay: BSK_SAg_CD38: BioMAP Diversity Plus: SAg Assay for CD38 Biomarker Activity (AID 2283087); details: primary human HUVEC with PBMC; actives raise or lower the signal
Outline: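 Measures CD38 on a human endothelial/PBMC co-culture driven by SEB and TSST-1, 24 h after compound exposure, using ELISA with fluorescence detection; DMSO defines baseline for bidirectional curve fitting.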

[18] = read-out: Monocyte Chemoattractant Protein-1 (MCP1), CCL2 (gene 6347); assay: BSK_SAg_MCP1: BioMAP Diversity Plus: SAg Assay for Monocyte Chemoattractant Protein-1 (MCP1) Biomarker Activity (AID 2283090); details: primary human HUVEC with PBMC; actives raise or lower the signal
Outline: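 Values derive from bidirectional fitting of ELISA-measured MCP1 against DMSO controls. Readings were taken 24 h after dosing human vascular endothelial cells co-cultured with peripheral blood mononuclear cells under superantigen stimulation.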

[19] = read-out: E-selectin (Homo sapiens) (UniProt P16581); assay: BSK_SAg_Eselectin: BioMAP Diversity Plus: SAg Assay for Eselectin Biomarker Activity (AID 2283091); details: primary human HUVEC with PBMC; actives raise or lower the signal
Outline: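 Endpoint values derive from bidirectional fitting relative to DMSO, using ELISA-measured E-selectin in a human vascular co-culture (umbilical vein endothelium plus PBMC) sampled 24 h after dosing.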

[20] = molecular target: Estrogen receptor beta (Homo sapiens) (UniProt Q92731); assay: OT_ER_ERbERb_0480: Odyssey Thera (OT) 8-hour HEK293T Protein-Complementation Assay for Estrogen Receptor-beta/-beta Homodimer (AID 2283357; active means hit-call score of the fitted dose curve at least 0.9, where 1 is the maximum;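 further: active means signal gain over DMSO baseline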)
Sequence of Estrogen receptor beta (Homo sapiens) (Q92731 whole entry, looked up, the tested form may be a part): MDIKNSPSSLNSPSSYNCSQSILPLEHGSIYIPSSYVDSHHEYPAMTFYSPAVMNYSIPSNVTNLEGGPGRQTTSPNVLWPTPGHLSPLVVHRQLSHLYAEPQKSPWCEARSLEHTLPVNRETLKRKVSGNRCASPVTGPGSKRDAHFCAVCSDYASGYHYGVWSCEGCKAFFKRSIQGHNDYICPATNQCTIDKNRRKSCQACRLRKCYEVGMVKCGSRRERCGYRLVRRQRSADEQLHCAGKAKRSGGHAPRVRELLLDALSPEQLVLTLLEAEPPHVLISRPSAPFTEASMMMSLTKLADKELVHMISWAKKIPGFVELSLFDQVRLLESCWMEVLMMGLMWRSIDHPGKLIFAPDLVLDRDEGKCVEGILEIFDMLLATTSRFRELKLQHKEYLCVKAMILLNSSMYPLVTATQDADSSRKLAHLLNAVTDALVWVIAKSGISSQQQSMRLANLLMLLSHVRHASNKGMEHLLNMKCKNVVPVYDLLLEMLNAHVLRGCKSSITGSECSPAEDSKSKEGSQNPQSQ
Outline: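 Fluorescence gain from complemented reporter fragments on ER-beta LBD homodimer in HEK293T was quantified against DMSO controls after 8 h treatment, fixation in 4% formaldehyde and Draq5 staining.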

Measured: AC50

Sequence of E-selectin (Homo sapiens) (P16581 whole entry, looked up): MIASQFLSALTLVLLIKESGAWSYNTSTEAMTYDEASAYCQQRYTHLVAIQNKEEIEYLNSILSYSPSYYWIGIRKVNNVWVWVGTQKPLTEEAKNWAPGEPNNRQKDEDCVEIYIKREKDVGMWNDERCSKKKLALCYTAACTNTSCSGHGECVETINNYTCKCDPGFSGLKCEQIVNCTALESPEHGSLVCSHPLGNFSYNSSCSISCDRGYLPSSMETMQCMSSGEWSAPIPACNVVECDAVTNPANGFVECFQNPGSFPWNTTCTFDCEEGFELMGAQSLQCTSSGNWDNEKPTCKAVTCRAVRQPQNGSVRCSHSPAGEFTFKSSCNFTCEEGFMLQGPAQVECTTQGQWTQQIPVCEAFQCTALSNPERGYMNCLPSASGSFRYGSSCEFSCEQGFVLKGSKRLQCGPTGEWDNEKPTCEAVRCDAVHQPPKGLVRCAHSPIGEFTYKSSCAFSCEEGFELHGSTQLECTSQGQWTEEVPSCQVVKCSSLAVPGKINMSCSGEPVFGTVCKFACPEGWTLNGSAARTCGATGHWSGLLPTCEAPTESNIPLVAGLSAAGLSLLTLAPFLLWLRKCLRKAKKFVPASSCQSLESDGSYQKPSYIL

Oc1ccc(C2(c3ccc(O)cc3)c3ccccc3-c3ccccc32)cc1
inactive: [1] | [8] | [9]
active: [2] 17.2 µM and 20 µM | [3] 16 µM and 14.8 µM | [4] 3.01 µM and 5.41 µM | [5] 11.9 µM | [6] 16.5 µM and 14.4 µM | [7] 5.27 µM and 5.31 µM | [8] 0.15 µM | [10] 11.1 µM and 20 µM | [11] 20 µM | [12] 1.93 µM and 20 µM | [13] 3.97 µM | [14] 5.37 µM and 5.43 µM | [15] 28.9 µM and 28.2 µM | [16] 16.5 µM and 14.2 µM | [17] 8.99 µM and 9.75 µM | [18] 11.8 µM and 11.2 µM | [19] 10.2 µM and 7.86 µM

CCCCCCCCCCCCCCCC[N+](C)(C)C
inactive: [20]

O=CNC(N1CCN(C(NC=O)C(Cl)(Cl)Cl)CC1)C(Cl)(Cl)Cl (configuration not stated)
inactive: [1]

N#CCCCCC#N
not listed: [1] | [20]
inactive: all other assays above

CC(C)COP(=O)(OCC(C)C)OCC(C)C
not listed: [20]
inactive: all other assays above

c1ccc(P(c2ccccc2)c2ccccc2)cc1
active: [20] 25.4 µM

CCCCCCCCCCCC#N
active: [2] 20.6 µM | [4] 20.6 µM | [5] 30.3 µM | [6] 20.6 µM | [11] 29.3 µM | [13] 20.6 µM | [15] 29 µM | [17] 35.6 µM | [18] 33 µM | [19] 31.3 µM
inactive: [3] | [7] | [8] | [9] | [10] | [12] | [14] | [16]

CC1(C)[C@H](C(=O)O[C@H](C#N)c2cccc(Oc3ccccc3)c2)[C@@H]1C=C(Br)Br
active: [6] 5.23 µM | [12] 8.23 µM | [13] 3.97 µM | [14] 298 nM | [17] 2.42 µM | [19] 1.52 µM
inactive: [1] | [2] | [3] | [4] | [5] | [6] | [7] | [8] | [9] | [10] | [11] | [12] | [13] | [14] | [15] | [16] | [17] | [18] | [19] | [20]

CNC(=O)Oc1cc(C)c(SC)c(C)c1
active: [10] 13.3 µM | [11] 10.1 µM | [13] 20 µM
not listed: [1] | [20]
inactive: all other assays above

O=P1(NCCCl)OCCCN1CCCl (configuration not stated)
not listed: [20]
inactive: all other assays above

CC(C)c1ccc(O)cc1
active: [20] 57.9 µM
